Source: the supplement of paper PMC3724861
Only a selection was taken, and hits are over-represented in it overall. How many sequences the whole screen found active is unknown. Values without a mark were called inactive.

Test system: T1, Caupolican (Caup) homeodomain DNA-binding domain
T1 sequence: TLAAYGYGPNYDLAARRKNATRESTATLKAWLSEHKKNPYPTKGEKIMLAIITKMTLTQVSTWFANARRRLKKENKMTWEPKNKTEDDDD
Assay: PBM E-score (8-mer, recovered from the published 9-mer minima) (E-score (dimensionless, -0.5 to 0.5)); Drosophila protein; higher = stronger relative binding preference, active = 0.31 or more
How it was run: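 Caup's homeodomain DNA-binding domain (residues 214-303) was produced by in vitro transcription and translation and applied at 100 nM to custom-designed protein binding microarrays. Each value is an enrichment score giving relative binding preference for a short DNA word; higher means stronger. Published 9-mer scores were the minimum of their two constituent 8-mer scores, and the 8-mer values were recovered from those minima. A cutoff of 0.31 marks candidate binding sequences.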

Sequence | PBM E-score
AGGTTACC | -0.0352
AAAGTACA | 0.276
CAACAAAG | 0.159
ACCTACCT | -0.066
GATATGAA | 0.0673
AGCATGGG | -0.0663
CGTTTGCC | -0.0961
CGTACTGC | -0.0592
AGTTTTCC | -0.0223
CCAGCCGG | -0.247
ACGGGTTC | -0.0477
AGCATGGA | 0.0568
CACAAGTA | 0.205
ATTACAAC | 0.37 (active)
GACATGAA | 0.318 (active)
AGCCGAAT | -0.0412
CACAAGGA | 0.109
AGACAACT | 0.191
CAACATTC | 0.0579
GCCTATCA | -0.108
CCACATGA | 0.124
TACATGGA | 0.413 (active)
CTCATGCA | 0.042
AAACAACC | 0.202
CTGATGTC | 0.212

Sequence | PBM E-score
ACAAGGAT | 0.315 (active)
CACATCTC | -0.00827
TAGTGTCA | 0.182
GCGTGTTA | 0.284
CGTGAACA | 0.206
CAGCACGG | -0.0332
CCCTTACA | 0.152
ACTTAATC | 0.0653
ATATGTCC | 0.261
ATAAACAG | 0.147
GAAAGGTA | 0.0535
CATGTCGG | 0.357 (active)
ATTAACAC | 0.326 (active)
CTGTACTA | 0.156
ACAGTTGC | 0.0312
CCATGGTA | 0.133
GGATTAGA | -0.0283
GACTAGGC | -0.0927
ATACATTG | 0.261
ACGCCTAA | 0.0349
TAGGTTAA | 0.0795
CACAAGCA | 0.15
GCCTGTAA | 0.09
ATGTCAAG | 0.309
AACTATTC | 0.0523

Sequence | PBM E-score
AAGCTCCT | -0.0876
AGAAGATC | -0.0662
ACTGACAG | 0.0804
GTTAAGGA | 0.00704
ATGACAAT | 0.274
TAACAGCA | 0.145
AGGTGGCC | -0.286
GAATCCCC | -0.127
CACAACAC | 0.265
ACCCGCAG | -0.142
ACGATGTA | 0.36 (active)
ACCTCAAA | -0.032
ACATGTGA | 0.312 (active)
CCTGTTAC | 0.254
AACTGGCC | -0.147
AACATCAG | 0.231
ATCTAGTG | 0.0489
CAAAGTAC | 0.172
AGATCCCT | -0.128
TGCGCCCA | -0.134
ATTACAAT | 0.298
CCCTGTAC | 0.158
CGACAACC | 0.186
CACCCGAA | -0.0428
GATACACA | 0.241

Sequence | PBM E-score
ACAAGTTA | 0.325 (active)
CTTGTTAC | 0.365 (active)
ACAACACA | ≥ 0.395 (active)
GATGCCCA | -0.0463
AGTTACAG | 0.189
AGTAAGAA | 0.06
ACAACCTC | 0.169
ACGTAACA | 0.263
TGATAACA | 0.322 (active)
AAACATGG | 0.321 (active)
AGCGTTCG | -0.141
ATAACATG | 0.424 (active)
TAACTACA | 0.348 (active)
GCGTGTGA | 0.0667
GGCGACAA | 0.138
CCGTGTTC | ≥ 0.382 (active)
ACCCCTCG | -0.218
AAAAGCAT | 0.1
CACGTGAA | 0.00852
ACGTGTAC | 0.367 (active)
ACAGTTCA | 0.0978
CGTTTTCC | 0.0392
CTATAACA | 0.257
TAATTACA | 0.335 (active)
ATATATGG | 0.127

Sequence | PBM E-score
AGTGCGGG | -0.187
GGAGGCAC | -0.154
GTGACCTA | 0.0131
ATGTACAG | 0.343 (active)
GCCATGGC | -0.246
AGATGTAG | 0.244
TAGACGGA | -0.0225
ACACGTAA | 0.309
AACAACAA | 0.394 (active)
CCTCTACG | -0.0999
CGATGTCC | 0.143
GGATAACA | 0.238
AACACGGA | 0.31
ACAACATA | 0.411 (active)
AAATGTCT | 0.106
CACAGTAA | 0.122
AGTTTTGA | 0.0657
ACGTGTAG | 0.321 (active)
AATTTACA | 0.328 (active)
CAAACACA | 0.265
GTTGAGTA | 0.128
CCGAGTAG | -0.0123
ACGTTCGG | -0.177
CCATATCA | 0.0253
GCCATGCC | -0.149

Sequence | PBM E-score
CACTCTGA | 0.0251
GCGCCCTA | -0.273
GTACTACA | 0.376 (active)
GCATTACA | 0.267
AGACATAC | 0.222
GCAAGAAC | 0.00872
AATACAGA | 0.18
AGGTAACC | -0.0119
ACGTGGTA | 0.132
AGAACACA | ≥ 0.317 (active)
GAGACACC | -0.0907
ATAGCTTC | -0.0833
ACTGTACA | 0.257
CACACGTA | 0.142
CCTTGTCA | 0.342 (active)
CACATCTA | 0.208
ATGTTGTA | 0.431 (active)
GCGGTACA | 0.173
CCTACCGA | -0.0361
GACATGCA | 0.394 (active)
CATGTGTC | 0.245
CACTTGTC | 0.271
